Source: PubChem BioAssay
Where “and” joins values, the source holds several entries; their conditions need not be identical. Identical values can stand only once. Calls of active or inactive are those of the source.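 How the source made its calls, unless noted: active means thallium flux through the channel raised or lowered by more than 3 SD from vehicle-only wells, actives on both sides; inactive means the rest.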

Key:
[1] = Wnt pathway potentiators raising nuclear beta-catenin – imaging, WNT3A-conditioned medium, mouse C2C12, NPC library, primary screen (AID 1117326; in the data active means nuclear beta-catenin stimulation mostly above about 4.2%, no sharp cut-off; inactive means mostly below about 10%); details: stronger effect = higher value
[2] = stimulators of insulin release from INS-1E, primary screen, cell-based, 5 mM glucose, NPC library (AID 1117329;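 active means compound raises insulin release from rat beta cells at 5 mM glucose, no numeric limit stated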); details: rat INS-1E insulin secretion, at 10 µM, stronger effect = higher value
[3] = growth inhibition of GSK3B-pretreated HCT116 cells – cell-based, CellTiter-Glo, 0.2 to 20 µM (AID 1117336;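 active means compounds lowering colon cancer cell viability after pretreatment blocking the GSK3B kinase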); details: HCT116 viability after GSK3B inhibitor, at 20 µM, stronger effect = higher value
[4] = inhibition of endothelial tube formation, primary screen, imaging, VEGF stimulated, CD31 staining, tube area, NPC library (AID 1117340;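 active means compound that reduces growth-factor-driven endothelial tube area in a mixed cell culture, no cutoff stated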); details: VEGF-stimulated ADSC/ECFC co-culture, at 10 µM, stronger effect = higher value
[5] = GLP1 release stimulators, primary, NCI-H716, NPC library (AID 1117341;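 active means compound raises GLP1 secretion from the human gut endocrine cells, with no numeric limit stated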); details: NCI-H716 cells, at 10 µM, stronger effect = higher value
[6] = HCT116 colon cancer cell growth inhibition, primary screen, CellTiter-Glo luminescence, NPC library (AID 1117342;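 active means compounds that lower survival of HCT116 colon cancer cells in the luminescence readout, no numeric limit stated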); details: at 20 µM (top of the series)
[7] = reduced SW480 viability measured with CellTiter-Glo, NPC library, primary (AID 1117343;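 active means compounds that lower viability of the colon cancer cells in the luminescence readout, with no numeric limit stated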); details: CellTiter-Glo luminescence; at 20 µM (top of the series)
[8] = NPC library primary testing for decreased DLD-1 cell viability via CellTiter-Glo (AID 1117346;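 active means compounds that lower survival of DLD-1 colon cancer cells in the luminescence readout, no cutoff given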); details: DLD-1 viability, CellTiter-Glo luminescence; at 20 µM (top of the series)
[9] = target: 6-phosphogluconate dehydrogenase, decarboxylating (Homo sapiens) (UniProt P52209); experiment: inhibition of human phosphogluconate dehydrogenase – biochemical, recombinant enzyme, NADPH absorbance, primary screen (AID 1159550;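 active means at least 20% inhibition of 6-phosphogluconate dehydrogenase activity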); details: recombinant 6PGD, NADPH absorbance 341 nm; at 10 µM; stronger effect = higher value
6-phosphogluconate dehydrogenase, decarboxylating (Homo sapiens), sequence (P52209 whole entry, looked up): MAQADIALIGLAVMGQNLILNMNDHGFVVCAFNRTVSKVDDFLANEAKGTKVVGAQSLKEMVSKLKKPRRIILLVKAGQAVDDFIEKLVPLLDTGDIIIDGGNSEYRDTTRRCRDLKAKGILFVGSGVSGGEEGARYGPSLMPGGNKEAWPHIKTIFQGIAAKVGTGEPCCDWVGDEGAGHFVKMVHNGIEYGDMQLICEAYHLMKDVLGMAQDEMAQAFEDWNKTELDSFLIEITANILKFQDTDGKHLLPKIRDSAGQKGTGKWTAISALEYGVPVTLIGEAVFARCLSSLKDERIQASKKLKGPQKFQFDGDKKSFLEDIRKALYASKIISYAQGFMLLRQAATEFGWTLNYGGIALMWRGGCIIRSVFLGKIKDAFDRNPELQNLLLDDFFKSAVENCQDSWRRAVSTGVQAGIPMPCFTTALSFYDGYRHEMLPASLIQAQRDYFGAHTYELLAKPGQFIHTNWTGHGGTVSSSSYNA

[10] = modulation of C. elegans fzo-1 (AID 1259413; call rule not given here;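 further: fzo-1 mutant C. elegans worms in liquid wells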); details: C. elegans fzo-1 modulator screen, mean read-out; stronger effect = higher value
[11] = EMT-state selective cytotoxicity in co-culture – imaging, PC-3E GFP, TEM4-18 mCherry, primary screen (AID 1345086;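 active means compounds killing one labelled cell type while sparing the other, by normalised counts and ratio limits, not self-fluorescent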;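 on all read-outs here: cells exposed to compound for 72 h before imaging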;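 on red/green cell ratio (normalised): normalised mesenchymal count divided by normalised epithelial count so high means epithelial killing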); details: PC-3E GFP / TEM4-18 mCherry co-culture, imaging cell counts, at 1 µM; for red/green cell ratio (normalised): actives lie on both sides, counts scaled to control wells, 1 = unselective
[12] = MELAS cybrid and Rieske KO viability enhancers – cell-based, MELAS cybrids, Rieske KO mouse fibroblasts, CellTiter-Glo, primary screen (AID 1508586;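 active means mean z-score across replicates of 1.96 or higher in either the MELAS or the Rieske mutant cell line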;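 further: z relative to plate mean and SD of compound and empty wells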); details: low glucose
[13] = target: NAD(+) hydrolase SARM1 (Homo sapiens) (UniProt Q6SZW1); experiment: blocking NAD cleavage by SARM1 SAM-TIR – cell lysate, NAD-Glo luminescence (AID 1508614;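 active means compound whose remaining NAD level is above about 45 nM, limit read from the data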); details: SAM-TIR HEK293T lysate NADase, at 1 µM, stronger effect = higher value
NAD(+) hydrolase SARM1 (Homo sapiens), sequence (Q6SZW1 whole entry, looked up, the tested form may be a part): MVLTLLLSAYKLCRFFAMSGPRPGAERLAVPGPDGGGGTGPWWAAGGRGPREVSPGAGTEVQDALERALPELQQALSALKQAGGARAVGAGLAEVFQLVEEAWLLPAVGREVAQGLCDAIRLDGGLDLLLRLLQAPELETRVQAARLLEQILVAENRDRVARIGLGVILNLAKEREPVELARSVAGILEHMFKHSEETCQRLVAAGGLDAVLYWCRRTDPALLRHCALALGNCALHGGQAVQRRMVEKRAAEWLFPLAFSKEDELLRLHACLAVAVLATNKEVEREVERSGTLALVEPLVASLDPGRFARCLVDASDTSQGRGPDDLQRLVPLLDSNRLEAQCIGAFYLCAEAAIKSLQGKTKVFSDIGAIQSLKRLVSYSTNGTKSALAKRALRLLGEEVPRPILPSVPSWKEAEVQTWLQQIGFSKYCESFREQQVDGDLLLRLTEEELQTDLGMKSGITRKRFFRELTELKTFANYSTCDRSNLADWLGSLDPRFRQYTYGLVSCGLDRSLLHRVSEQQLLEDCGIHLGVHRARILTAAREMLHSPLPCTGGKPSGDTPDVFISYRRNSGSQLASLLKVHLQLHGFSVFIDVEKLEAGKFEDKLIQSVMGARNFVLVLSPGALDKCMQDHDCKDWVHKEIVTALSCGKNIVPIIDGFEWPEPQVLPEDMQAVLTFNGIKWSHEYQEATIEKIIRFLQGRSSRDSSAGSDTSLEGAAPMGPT

[14] = target: Mitogen-activated protein kinase 7 (Homo sapiens) (UniProt Q13164); experiment: Gal4-ERK5 driven luciferase induction – cell-based, HTS, primary screen (AID 1508626;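 active means luciferase signal above three times the same-plate solvent-only control wells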;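 further: luciferase driven by Gal4-ERK5 fusion binding five Gal4 sites before minimal TATA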); details: HeLa Gal4-ERK5 transactivation, 18 h, at 5 µM, stronger effect = higher value
Mitogen-activated protein kinase 7 (Homo sapiens), sequence (Q13164 whole entry, looked up, the tested form may be a part): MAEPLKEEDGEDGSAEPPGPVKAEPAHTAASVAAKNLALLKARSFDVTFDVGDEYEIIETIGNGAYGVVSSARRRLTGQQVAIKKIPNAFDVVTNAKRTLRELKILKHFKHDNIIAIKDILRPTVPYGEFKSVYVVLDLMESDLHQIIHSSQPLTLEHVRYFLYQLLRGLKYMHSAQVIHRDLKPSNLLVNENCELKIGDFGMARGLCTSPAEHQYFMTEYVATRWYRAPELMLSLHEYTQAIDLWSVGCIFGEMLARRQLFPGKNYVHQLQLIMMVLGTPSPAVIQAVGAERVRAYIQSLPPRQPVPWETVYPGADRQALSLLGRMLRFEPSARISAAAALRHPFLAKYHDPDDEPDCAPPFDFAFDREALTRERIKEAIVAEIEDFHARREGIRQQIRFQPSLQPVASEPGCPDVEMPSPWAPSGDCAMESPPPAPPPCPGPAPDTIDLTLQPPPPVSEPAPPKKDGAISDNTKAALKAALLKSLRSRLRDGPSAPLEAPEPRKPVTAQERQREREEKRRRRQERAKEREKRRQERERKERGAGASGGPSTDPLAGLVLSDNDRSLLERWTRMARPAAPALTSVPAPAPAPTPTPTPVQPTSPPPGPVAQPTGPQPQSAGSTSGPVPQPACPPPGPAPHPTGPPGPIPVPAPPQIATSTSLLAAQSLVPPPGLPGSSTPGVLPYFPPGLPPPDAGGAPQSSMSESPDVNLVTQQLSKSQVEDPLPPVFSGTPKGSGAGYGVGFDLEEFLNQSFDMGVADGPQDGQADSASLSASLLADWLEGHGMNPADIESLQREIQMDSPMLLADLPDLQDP

[15] = test system: F380Y; experiment: BK channel mutant inhibitors and activators – cell-based, U2OS BacMam, thallium flux, beta subunits, selectivity assay, profiling panel (AID 1259406); details: U2OS BacMam BK variants, at 30 µM;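 further: initial slope of Thallos dye fluorescence rise after thallium is added; log ratio against the mean of 0.3% DMSO vehicle wells on the same plate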
[16] = test system: F380Y/beta1; experiment: as above; details: U2OS BacMam BK variants, at 30 µM
[17] = test system: F380Y/beta2Delta; experiment: as above; details: U2OS BacMam BK variants, at 30 µM
[18] = growth inhibition, single agents and combos, ICB984, cell-based, cisplatin or BGB combos, synergistic combos for chromothripsis tumors (AID 1671451; call rule not given here;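 further: cells exposed for 96 hours before readout; 0% = vehicle DMSO and 100% = killing by high DMSO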); details: ICB984 medulloblastoma cells, drug combinations, stronger effect = higher value
[19] = measured here: epithelial PC-3E GFP cell survival
[20] = measured here: mesenchymal TEM4-18 mCherry cell survival
[21] = MELAS cybrid survival, CellTiter-Glo 48 h, stronger effect = higher value
[22] = Rieske KO mouse fibroblast survival, CellTiter-Glo 72 h

## O=C(C1CCCCC1)N1CC(=O)N2CCc3ccccc3C2C1 (stereo not drawn)
[1]; at 10 µM
  nuclear beta-catenin stimulation: -0.4% (inactive)
[1]; stimulation, at 2 µM
  nuclear beta-catenin stimulation: -1.1%
[2]
  insulin secretion stimulation: 2.5% (inactive)
[3]
  viability decrease: -3.8% (inactive)
[4]
  tube area decrease: -2.6% (inactive)
[5]
  GLP1 secretion stimulation: -2.7% (inactive)
[6]
  inhibition of viability: -11.5% (inactive)
[7]
  viability decrease (inhibition): 19.5% (inactive)
[8]
  viability decrease (inhibition): -16.7% (inactive)
[9]
  inhibition: -0.949% (inactive)
[10]
  mean signal: 236 (inactive)
[11]
  red/green cell ratio (normalised): 1.48 (inactive)
[11]; [19]
  normalised cell number: 0.96
[11]; [20]
  normalised cell number: 1.42
[12]; [21]
  z-score: -0.396 (inactive) and 0.0285 (inactive) and 0.65 (inactive)
[12]; [22]
  z-score: -0.176 and 0.00765 and 0.589
[13]
  remaining NAD: 10 nM (inactive)
[14]
  luciferase signal: 32 AU (inactive)
[15]
  log fold change Tl+ flux: 0.0282 (inactive)
[16]
  log fold change Tl+ flux: 0.027 (inactive)
[17]
  log fold change Tl+ flux: 0.0335 (inactive)

## N[C@@H]1CONC1=O
[1]; at 10 µM
  nuclear beta-catenin stimulation: 0.4% (inactive)
[1]; stimulation, at 2 µM
  nuclear beta-catenin stimulation: 3.4%
[2]
  insulin secretion stimulation: 1.4% (inactive)
[3]
  viability decrease: -9.9% (inactive)
[4]
  tube area decrease: 3.2% (inactive)
[5]
  GLP1 secretion stimulation: -0.7% (inactive)
[6]
  inhibition of viability: 8.67% (inactive)
[7]
  viability decrease (inhibition): -6.2% (inactive)
[8]
  viability decrease (inhibition): -14.1% (inactive)
[9]
  inhibition: 6.28% (inactive)
[10]
  mean signal: 211 (inactive)
[11]
  red/green cell ratio (normalised): 1.34 (inactive)
[11]; [19]
  normalised cell number: 1.27
[11]; [20]
  normalised cell number: 1.71
[12]; [21]
  z-score: 0.819 (inactive)
[12]; [22]
  z-score: 0.724
[13]
  remaining NAD: 10 nM (inactive)
[14]
  luciferase signal: 64 AU (inactive)
[15]
  log fold change Tl+ flux: 0.0411 (inactive) and -0.0245 (inactive)
[16]
  log fold change Tl+ flux: 0.0612 (inactive)
[17]
  log fold change Tl+ flux: -0.00859 (inactive) and -0.0479 (inactive)

## O=C(O)c1cc(=O)c2c(OCC(O)COc3cccc4oc(C(=O)O)cc(=O)c34)cccc2o1
[1]; at 10 µM
  nuclear beta-catenin stimulation: -1.8% (inactive)
[1]; stimulation, at 2 µM
  nuclear beta-catenin stimulation: 1.3%
[2]
  insulin secretion stimulation: 1.6% (inactive)
[3]
  viability decrease: -32.8% (inactive)
[4]
  tube area decrease: -2.5% (inactive)
[5]
  GLP1 secretion stimulation: -0.5% (inactive)
[6]
  inhibition of viability: 2.4% (inactive)
[7]
  viability decrease (inhibition): 19.3% (inactive)
[8]
  viability decrease (inhibition): -7.8% (inactive)
[9]
  inhibition: 10.5% (inactive)
[10]
  mean signal: 249 (inactive)
[11]
  red/green cell ratio (normalised): 1.26 (inactive)
[11]; [19]
  normalised cell number: 1.29
[11]; [20]
  normalised cell number: 1.63
[12]; [21]
  z-score: 0.0651 (inactive) and -0.552 (inactive)
[12]; [22]
  z-score: 0.522 and -0.245
[13]
  remaining NAD: 10 nM (inactive)
[14]
  luciferase signal: 72 AU (inactive)
[15]
  log fold change Tl+ flux: -0.0252 (inactive)
[16]
  log fold change Tl+ flux: -0.0414 (inactive)
[17]
  log fold change Tl+ flux: -0.0103 (inactive)

## CCN(Cc1ccncc1)C(=O)C(CO)c1ccccc1 (stereo not drawn)
[1]; at 10 µM
  nuclear beta-catenin stimulation: 0.5% (inactive)
[1]; stimulation, at 2 µM
  nuclear beta-catenin stimulation: -1.9%
[2]
  insulin secretion stimulation: 1.6% (inactive)
[3]
  viability decrease: 11.6% (inactive)
[4]
  tube area decrease: 7.1% (inactive)
[5]
  GLP1 secretion stimulation: 0.1% (inactive)
[6]
  inhibition of viability: 14.3% (inactive)
[7]
  viability decrease (inhibition): 12% (inactive)
[8]
  viability decrease (inhibition): 3.8% (inactive)
[9]
  inhibition: -16.3% (inactive)
[10]
  mean signal: 244 (inactive)
[11]
  red/green cell ratio (normalised): 1.08 (inactive)
[11]; [19]
  normalised cell number: 1.08
[11]; [20]
  normalised cell number: 1.16
[12]; [21]
  z-score: 0.0477 (inactive) and 0.409 (inactive) and -0.211 (inactive)
[12]; [22]
  z-score: 0.0479 and 0.424 and 0.901
[13]
  remaining NAD: 10 nM (inactive)
[14]
  luciferase signal: 108 AU (inactive)
[15]
  log fold change Tl+ flux: 0.0305 (inactive)
[16]
  log fold change Tl+ flux: -0.00694 (inactive)
[17]
  log fold change Tl+ flux: -0.0245 (inactive)

## O=C(O)CCCc1ccccc1
[1]; at 10 µM
  nuclear beta-catenin stimulation: 0.2% (inactive)
[1]; stimulation, at 2 µM
  nuclear beta-catenin stimulation: 0.9%
[2]
  insulin secretion stimulation: 1.8% (inactive)
[3]
  viability decrease: -6.2% (inactive)
[4]
  tube area decrease: -15% (inactive)
[5]
  GLP1 secretion stimulation: -1.1% (inactive)
[6]
  inhibition of viability: 0.1% (inactive)
[7]
  viability decrease (inhibition): 12.5% (inactive)
[8]
  viability decrease (inhibition): -3.9% (inactive)
[9]
  inhibition: -10% (inactive)
[10]
  mean signal: 232 (inactive)
[11]
  red/green cell ratio (normalised): 1 (inactive)
[11]; [19]
  normalised cell number: 1.12
[11]; [20]
  normalised cell number: 1.11
[12]; [21]
  z-score: -0.2 (inactive) and -0.108 (inactive)
[12]; [22]
  z-score: -0.148 and -0.948
[13]
  remaining NAD: 10 nM (inactive)
[18]; BGB IC20 combo, at 0.005 µM
  inhibition: -2.57%
[18]; BGB IC40 combo, at 0.005 µM
  inhibition: -13.4%
[18]; BGB IC40 combo, at 0.05 µM
  inhibition: 6.23%
[18]; at 0.5 µM
  inhibition: -32.1% (inactive)
[18]; cisplatin combo, at 0.05 µM
  inhibition: 3.61%
[18]; cisplatin combo, at 0.5 µM
  inhibition: -38.8%
[18]; cisplatin combo, at 5 µM
  inhibition: -20.8%
[18]; measured here: 5 uM single agent, at 5 µM
  inhibition: -6.76%
[15]
  log fold change Tl+ flux: 0.0311 (inactive)
[16]
  log fold change Tl+ flux: 0.0211 (inactive)
[17]
  log fold change Tl+ flux: -0.00447 (inactive)

## CC1Cc2ccccc2N1NC(=O)c1ccc(Cl)c(S(N)(=O)=O)c1 (stereo not drawn)
[1]; at 10 µM
  nuclear beta-catenin stimulation: 1% (inactive)
[1]; stimulation, at 2 µM
  nuclear beta-catenin stimulation: 6%
[2]
  insulin secretion stimulation: -0.1% (inactive)
[3]
  viability decrease: -7.2% (inactive)
[4]
  tube area decrease: 2.8% (inactive)
[5]
  GLP1 secretion stimulation: 4.6% (inactive)
[6]
  inhibition of viability: -2.13% (inactive)
[7]
  viability decrease (inhibition): -2.3% (inactive)
[8]
  viability decrease (inhibition): 3.8% (inactive)
[9]
  inhibition: 0.53% (inactive)
[10]
  mean signal: 231 (inactive)
[11]
  red/green cell ratio (normalised): 1.37 (inactive)
[11]; [19]
  normalised cell number: 1.01
[11]; [20]
  normalised cell number: 1.38
[12]; [21]
  z-score: -0.244 (inactive) and 0.521 (inactive) and 0.421 (inactive)
[12]; [22]
  z-score: 0.75 and 0.194 and 0.772
[13]
  remaining NAD: 10 nM (inactive)
[14]
  luciferase signal: 56 AU (inactive)
[15]
  log fold change Tl+ flux: 0.00177 (inactive)
[16]
  log fold change Tl+ flux: 0.039 (inactive)
[17]
  log fold change Tl+ flux: 0.049 (inactive)
